Records with an inconclusive call do not appear. Values without a mark were called inactive. Calls follow the shape of the dose curve; as a rule, active = well fitted cell-killing curve with a large enough effect in the repeat runs; inconclusive = weak or mixed curves; inactive = flat fitted curve, though single readings scatter.
Assay: qHTS RealTime-Glo MT Cell Viability Assay in HepG2 cells - 8 hour (AID 1224873); also: nearly all actives have a fitted effect of over 55% in size
Conditions: RealTime-Glo luminescence; series mostly up to 76.8 µM; viability change, negative = cytotoxic: at the top concentration
Excerpt: National Center for Advancing Translational Sciences [NCATS]
NIH Chemical Genomics Center [NCGC]
U.S. Environmental Protection Agency [EPA]
National Institutes of Environmental Health Sciences [NIEHS]
National Toxicology Program [NTP]
U.S. Food and Drug Administration [FDA]
Measure of cell viability is critical in the cell-base assay. Analysis of cell viability is necessary for the characterization of cell responses to cytotoxic drugs and environmental stress. A RealTime-Glo MT Cell Viability Assay to monitor cell viability in real time of continues cell culture during 40 hours of compound treatment was used to screen Tox21 10K library compounds in HepG2 cells. The RealTime-Glo MT Cell Viability Assay is a nonlytic, homogeneous, bioluminescent method to measure cell viability in real time using a simple, plate-based method. The assay involves adding NanoLuc luciferase and a cell-permeant prosubstrate to cells in culture. Viable cells reduce the proprietary prosubstrate to generate a substrate for NanoLuc luciferase. This substrate diffuses from cells into the surrounding culture medium, where it is rapidly used by the NanoLuc Enzyme to produce a luminescent signal. The signal correlates with the number of viable cells, making the assay well suited for cytotoxicity studies.
Tox21 Assay Protocol Summary:
The mixture of HepG2 cell suspension and reagents were dispensed at 600cells/6 ul/well in 1536-well tissue culture treated black solid bottom plates using a Multidrop dispenser. After the assay plates were incubated at a 37 C/5% CO2 incubator for 5 hours, 23 nL of compounds dissolved in DMSO, positive and negative controls was transferred to the assay plate by a pintool work station. The plates were incubated at 37 C for 40 hours. The luminescence intensity were measured at 0h, 8h, 16h, 24h, 32h and 40h time points using ViewLux plate reader during compound treatment.
% is scaled to controls: 0 for no effect and ±100 for the full control effect.

| Compound | viability change, negative = cytotoxic |
| --- | --- |
| CC1(C)CCC(C)(C)c2cc(NC(=O)c3ccc(C(=O)O)cc3)ccc21 | 4.67% [at 35.3 µM] |
| CN(C)CC/C=C1\c2ccccc2COc2ccccc21 | -7.94% [at 35.3 µM] |
| CCCC[C@H]1CN(CC2CCOCC2)C(=O)OC12CCN(C1(C)CCN(C(=O)c3c(C)ncnc3C)CC1)CC2 | 3.67% |
| CCCCOC(O)CC (stereo not given) | 1.71% |
| CCCCCCOC(=O)CCC | -10.5% |
| OCCC1CCCCN1 (stereo not given) | 4.29% |
| CC(=O)NCCCS(=O)(=O)O | -5.28% [at 35.3 µM] |
| CC(C)(C)C(=O)OCOP(=O)(COCCn1cnc2c(N)ncnc21)OCOC(=O)C(C)(C)C | -4.75% [at 35.3 µM] |
| CCOC(=O)C1=NN(c2ccccc2)C(=O)C1 | -1.44% |
| COCCCCCCCCOCCC[Si](C)(O[Si](C)(C)C)O[Si](C)(C)C | -10.9% |
| CC(C(=O)O)c1ccc(C(=O)c2ccccc2)s1 (stereo not given) | 2.84% [at 35.3 µM] |
| Cc1cccc(Oc2ccccc2)c1 | -10.9% |
| CC(=O)O[C@H]1C[C@@H]2CC[C@@H]3[C@H](CC[C@@]4(C)[C@H]3C[C@H]([N+]3(C)CCCCC3)[C@@H]4OC(C)=O)[C@@]2(C)C[C@@H]1N1CCCCC1 | 3.52% [at 35.3 µM] |
| COC(=O)C(C)=O | 0.348% |
| C=Cc1c(C)c2cc3[nH]c(cc4nc(cc5nc(cc1[nH]2)C(C)=C5CCC(=O)O)C(CCC(=O)O)=C4C)c(C)c3C=C | -7.92% [at 35.3 µM] |
| CC1(C)[C@H]2CC[C@]1(C)[C@H](O)C2 | 2.94% |
| CC(C)NCC(O)COc1ccc(CC(N)=O)cc1 (stereo not given) | 2.68% |
| COc1cc(C(C)(C)C)c(O)c(C(C)(C)C)c1 | -9.15% |
| Cc1c(Cn2ccnc2)c2ccccc2n1CCC(=O)O | 2.59% [at 35.3 µM] |
| CCCCCCCCCCCCCCCBr | -9.66% [at 35.3 µM] |

| Compound | viability change, negative = cytotoxic |
| --- | --- |
| CC(=O)O[C@@H]1C(=O)O[C@@H]2[C@H]1OC(=O)[C@@H]2OC(C)=O | 5.3% [at 35.3 µM] |
| COc1ccccc1OC(=O)Oc1ccccc1OC | 5.75% [at 35.3 µM] |
| O=C(O)COC(=O)Cc1ccccc1Nc1c(Cl)cccc1Cl | 8.05% [at 35.3 µM] |
| CC(C)(C)c1ccc(OCC2CO2)cc1 (stereo not given) | -1.71% |
| CCN(CC)CCOc1ccc2c(c1)C(=O)c1cc(OCCN(CC)CC)ccc1-2 | -0.958% [at 35.3 µM] |
| O=S1(=O)N=C(O)c2ccccc21 | -11.9% [at 35.3 µM] |
| C=C(C)C(=O)OCCOc1ccccc1 | -0.2% |
| CCN(CC)CCOC(=O)C1(c2ccccc2)CCCC1 | -3.68% [at 35.3 µM] |
| O=[N+]([O-])c1cccc(Cl)c1Cl | 3.94% |
| O=C(Cl)c1ccc([N+](=O)[O-])cc1 | 3.59% |
| CCOC(=S)SSC(=S)OCC | 1.1% |
| CCN(CCO)CCCC(C)Nc1ccnc2cc(Cl)ccc12 (stereo not given) | 4.72% [at 6.97 µM] |
| C=C(C)C(=O)OC(C)C | -4.88% |
| Cc1ccc2c(ccc3ccccc32)c1 | 1.01% |
| C[C@H](CCC(=O)O)[C@H]1CC[C@H]2[C@@H]3[C@H](O)C[C@@H]4C[C@H](O)CC[C@]4(C)[C@H]3CC[C@]12C | 0.132% |
| CC(C)(C)c1cc(CO)cc(C(C)(C)C)c1O | -5.05% |
| CN(C)CCCNCCCN | 3.38% |
| COC(Cc1ccccc1)OC | 3.9% |
| CCCCCCCCCC(=O)OCC | 0.938% |
| OCC1CC2CC1C1CCC(CO)C21 (stereo not given) | 0.172% |
